Reference: the supplement of paper PMC6555819

Legend:
Test in all cases: PBM binding z-score (relative to random genomic background probes); higher = stronger binding; sequences stand for … in GC…GCGATTGACAGCGTAGAATGAAGG
[1] = tested on: FXR:RXRa (NR concentration 270 nM, RXRa partner concentration 90 nM)
In short: (§1)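 Regression normalization was applied to scanned fluorescence from custom Agilent 4×180K protein-binding microarrays. Before scanning, arrays were incubated 1 h with ligand-free nuclear receptor dimers, and binding was detected with antibodies against each partner (one per run). Binding z-scores use the random background probes as reference.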

[2] = tested on: LXRa:RXRa (NR concentration 270 nM, RXRa partner concentration 90 nM)
In short: as §1

[3] = tested on: LXRa homodimer (NR concentration 270 nM)
In short: as §1

[4] = tested on: LXRb:RXRa (NR concentration 270 nM, RXRa partner concentration 90 nM)
In short: as §1

[5] = tested on: LXRb homodimer (NR concentration 270 nM)
In short: as §1

[6] = tested on: PPARa:RXRa (NR concentration 270 nM, RXRa partner concentration 90 nM)
In short: as §1

[7] = tested on: PPARg:RXRa (NR concentration 180 nM, RXRa partner concentration 90 nM)
In short: as §1

[8] = tested on: PPARg:RXRa 270nM:90nM, anti-RXR (NR concentration 270 nM, RXRa partner concentration 90 nM)
In short: as §1

[9] = tested on: PPARg:RXRa 30nM:10nM, anti-RXR (NR concentration 30 nM, RXRa partner concentration 10 nM)
In short: as §1

[10] = tested on: PPARg:RXRa 90nM:30nM, anti-RXR (NR concentration 90 nM, RXRa partner concentration 30 nM)
In short: as §1

[11] = tested on: PPARg:RXRa DBDmut IVT, anti-RXR (DBD mutation: RXRa K156A/R161A, NR concentration 270 nM, RXRa partner concentration 90 nM)
In short: as §1

[12] = tested on: PPARg:RXRa IVT, anti-PPARg (NR concentration 270 nM, RXRa partner concentration 90 nM)
In short: as §1

[13] = tested on: PPARg DBDmut:RXRa IVT, anti-PPARg (DBD mutation: PPARg1 K132A/R137A, NR concentration 270 nM, RXRa partner concentration 90 nM)
In short: as §1

[14] = tested on: PPARg DBDmut IVT, anti-PPARg (DBD mutation: PPARg1 K132A/R137A, NR concentration 270 nM)
In short: as §1

[15] = tested on: PPARg homodimer (NR concentration 180 nM)
In short: as §1

[16] = tested on: PXR:RXRa (NR concentration 270 nM, RXRa partner concentration 90 nM)
In short: as §1

[17] = tested on: PXR homodimer (NR concentration 270 nM)
In short: as §1

[18] = tested on: RARa:RXR (NR concentration 270 nM, RXRa partner concentration 90 nM)
In short: as §1

[19] = tested on: RARa homodimer (NR concentration 270 nM)
In short: as §1

[20] = tested on: RARb:RXRa (NR concentration 270 nM, RXRa partner concentration 90 nM)
In short: as §1

Sequence	PBM binding z-score [1]	PBM binding z-score [2]	PBM binding z-score [3]	PBM binding z-score [4]	PBM binding z-score [5]	PBM binding z-score [6]	PBM binding z-score [7]	PBM binding z-score [8]	PBM binding z-score [9]	PBM binding z-score [10]	PBM binding z-score [11]	PBM binding z-score [12]	PBM binding z-score [13]	PBM binding z-score [14]	PBM binding z-score [15]	PBM binding z-score [16]	PBM binding z-score [17]	PBM binding z-score [18]	PBM binding z-score [19]	PBM binding z-score [20]
CGAACTAGGTCAGAACAGGACAGCGAAGGATGAT	1.13	0.841	-0.226	0.393	-0.43	3.3	5.21	4.4	1.79	3.38	6.88	7.17	2.58	2.2	1.18	0.861	-0.18	1.86	0.0245	2.88
ATATGTAGGTTATCGGGTAATTCAGTTTGCGCAT	0.917	1.31	1.01	1.33	0.955	3.5	5.49	5.19	2.91	4.5	7.14	7.39	1.87	2.29	2.19	1.23	1.15	1.11	1.97	1.02
CGTCAAAATTCAAGGTAACGTAACAGAAAGCAGC	0.068	-0.273	0.242	0.13	0.187	0.331	0.678	0.108	0.0221	0.028	0.000306	0.704	0.815	0.761	0.474	-0.0296	0.268	0.363	0.932	0.208
AGAACGAGGGCACGCTGAGTTGATTGCAGAGTAG	0.793	0.4	-0.818	-0.114	-1.35	1.94	1.71	1.83	0.402	1.15	4.08	3.53	0.256	0.126	0.222	1.56	-0.0942	0.717	-0.751	2.36
GCATCTAGGTAATACAAGGTGAAAGTCCGATTGT	1.09	1.15	0.539	0.383	-0.273	1.5	0.956	0.984	0.0503	0.572	4.35	3.42	0.512	0.835	0.218	0.368	-0.443	0.737	-0.154	0.5
CTACCAAGGTGAACAAGGTCGTTGGTTACTATTC	1.39	1.4	0.281	1.71	-0.365	2.45	0.875	1.37	-0.194	0.758	1.96	2.45	0.303	-0.188	0.751	2.75	2.32	2.28	0.473	2.14
ACTATTAGTTGCGACGAGGGCAACCGATAGGTTG	0.025	-0.176	-0.51	-0.131	-0.0376	0.201	0.576	0.00262	-0.168	0.0381	-0.375	0.286	0.385	0.517	0.166	0.401	-0.0266	0.277	0.0553	0.852
